D2 antagonist = antagonizes the human D2 dopamine receptor | HEK293 TREx D2 cells, calcium flux, dopamine EC80 | inhibition, % at 10 µM | hit rate 2% among 340,000; in the data active = inhibition above about 30%; inactive = below that, where a call was filed; note: 0% is about no effect
Target sequence (P14416 whole entry, looked up): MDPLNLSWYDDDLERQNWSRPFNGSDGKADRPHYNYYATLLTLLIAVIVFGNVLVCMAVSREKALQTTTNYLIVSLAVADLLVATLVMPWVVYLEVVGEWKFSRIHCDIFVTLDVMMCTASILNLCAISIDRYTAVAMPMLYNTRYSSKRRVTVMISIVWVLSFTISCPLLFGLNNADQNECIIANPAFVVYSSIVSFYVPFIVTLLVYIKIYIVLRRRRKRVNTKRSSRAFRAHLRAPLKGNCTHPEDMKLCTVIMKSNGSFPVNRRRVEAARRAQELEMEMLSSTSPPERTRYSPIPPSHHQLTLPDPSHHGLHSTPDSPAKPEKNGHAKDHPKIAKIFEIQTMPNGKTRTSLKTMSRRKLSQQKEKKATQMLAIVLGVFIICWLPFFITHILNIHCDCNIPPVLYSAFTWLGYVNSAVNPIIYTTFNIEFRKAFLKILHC
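Calcium flux kinetic readout in an inducible HEK293 TREx D2 line plated overnight at 30 C. After 180 s compound exposure, an EC80 dopamine challenge follows with another 180 s kinetic read to detect antagonism.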
D2 PAM-1 = human D2 receptor positive allosteric modulation; hit rate 0.23% among 360,000; potentiation, % (test concentration not listed); DiscoveRx D2 beta-arrestin cells, luminescence, 90 min; 100% = 57 uM dopamine signal; P14416; in the data active = potentiation above about 50%
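D2 cells co-treated with compound plus 50 nM dopamine (EC20) for 90 min at 37 deg C to detect potentiation. Beta-arrestin recruitment was read as enzyme-fragment luminescence after 1 h at ambient temperature. Full response was set by 57 uM dopamine.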
D2 ag-1 = D2 dopamine receptor (human) agonism; P14416; HEK293 T-REx D2 cells, calcium flux agonist mode; activation, % at 2 µM; hit rate 0.53% among 340,000;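 active = activation over 3 SD above normal in the single-dose calcium agonist read, cut at about 30% in these data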; note: 0% is about no effect
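Tetracycline-induced HEK293 T-REx cells with force-coupled D2 receptor, plated overnight at 30 C, loaded with no-wash calcium dye. After a 10 s baseline, compound was pin-added and calcium flux read kinetically for 180 s; calcium rises flagged agonists.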
D2 PAM-2 = positively modulates the human D2 dopamine receptor allosterically; P14416; HEK293 T-REx D2, calcium flux, EC20 dopamine potentiation; potentiation, % at 10 µM; hit rate 0.34% among 340,000; AID 485347;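 active = potentiation over 3 SD above the plate norm, cut at about 30% in these data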; note: 0% is about no effect
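Using a no-wash calcium dye in inducible, force-coupled HEK293 Trex cells expressing D2, we tracked fluorescence each second for 180 s after compound, then for 180 s after EC20 dopamine to detect augmented signalling.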
D2 ag-2 = human D2 receptor agonism in beta-arrestin assay | DiscoveRx PathHunter D2 beta-arrestin, luminescence, 90 min; 100% = 57 uM dopamine signal | P14416 | hit rate 0.084% among 360,000 | activation, % (concentration not given with the values); in the data active = activation above about 40%
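DiscoveRx PathHunter D2 beta-arrestin cells (2,100/well) attached overnight, then compound-stimulated 90 min at 37 C in HBSS/10 mM HEPES/0.1% Tween-20 buffer; beta-galactosidase complementation read by luminescence after 1 h at ambient temperature. Dopamine 57 uM final (EC100) as control.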
Active calls of the source: *; ? = inconclusive; / = not tested or not shown. This is a sample that favours compounds with a hit; in the whole collection about 2.4% have one here.

SMILES	D2 antagonist	D2 PAM-1	D2 ag-1	D2 PAM-2	D2 ag-2
CC1(C)c2cc(O)ccc2OC1N1CCOCC1 (configuration not stated)	11.7	-4.4	-1.2	-3.9	8.7
CC(OC(=O)c1cccs1)C(=O)NCc1cccs1 (configuration not stated)	-7.5	1.1	-0.3	2.3	1.9
CC(=O)OCCNc1cc(N2CCN(C)CC2)c2noc3c2c1C(=O)c1ccccc1-3	0.0	-3.3	0.7	-1.3	-1.5
O=C(CN1CCN(Cc2ccccc2F)C1=O)NC1CCCC1	40.0*	-9.5	-0.2	2.2	-3.9
CCCC(=O)Nc1ccc(NC(=O)c2ccccc2)nc1	-5.0	-2.8	1.2	-9.4	-2.8
Cc1cc(C)n(CCOc2nonc2N)n1	34.1*	5.5	0.7	-6.5	-0.5
CCCCN1CC(c2nc3ccccc3n2CCCCOc2c(C)cccc2C)CC1=O (configuration not stated)	/	/	1.6	-0.1	/
N/C(=N\OC(=O)c1ccc(Cl)cc1Cl)c1ccccn1	-24.5	5.0	0.0	6.8	-0.4
COc1ccc2ccccc2c1/C=N\NC(=O)c1ccc(C)s1	40.2*	-36.6	-0.1	-19.9	-3.0
Clc1ccccc1/C=N/N1CCN(Cc2ccccc2)CC1	-9.1	-5.6	0.3	-7.5	-0.3
CCN(CCCc1ccccc1)CCCc1ccccc1	83.1*	-32.2	2.5	-31.0	-9.1
Cc1ccccc1C(=O)N1CCC(C(=O)N(CC(C)C)c2c(N)n(CC(C)C)c(=O)[nH]c2=O)CC1	-24.4	-1.1	0.3	6.7	-0.6
O=C(CN1CCN(c2ccc(O)cc2)CC1)Nc1ccc2c(c1)OCCO2	-9.5	-10.0	36.2*	-9.2	?
COc1ccc(CN2CCSCC2)c(OC)c1C	-17.1	-10.8	-0.5	-6.0	-4.2
CCCNCC(O)COc1ccccc1C(=O)CCc1ccccc1 (configuration not stated)	35.1*	/	/	/	/
COc1cccc(NC(=O)Cn2c(=O)n(C)c(=O)c3sc4c(c32)COC(C)(C)C4)c1	42.9*	-5.0	0.2	-11.4	-0.8
CC(C)OC(=O)C1C(=O)CC(C)(O)C(C(=O)OC(C)C)C1c1cccc(O)c1 (configuration not stated)	31.8*	-3.0	1.7	-7.2	-3.5
COc1ccc2cc(CN(CCO)C(=O)c3ccccc3F)c(=O)[nH]c2c1	0.9	2.3	0.0	/	0.6
COc1cccc(CNC(=O)COC(=O)CN(C)S(=O)(=O)c2ccc(NC(C)=O)cc2)c1	/	3.6	/	14.2	-3.3
Cc1ccc(CSc2nc3ccccc3c(=O)n2C)cc1	33.6*	-6.0	2.0	0.8	-1.0
O=C(N[C@H]1CC1c1ccccc1)c1ccc([N+](=O)[O-])cc1 (some centres not stated)	32.9*	-13.3	-1.7	-21.7	0.7
CCn1c(COc2cccc3ccccc23)nnc1SCC(N)=O	-14.8	-5.6	1.0	36.6*	-2.6
CCC(=O)Nc1ccc(NC(=O)c2ccccc2)nc1	31.7*	-2.0	-0.2	1.2	-1.5
Cc1ccc(COc2coc(CN3CCN(C(=O)c4ccco4)CC3)cc2=O)cc1	-4.6	-12.1	24.1	9.0	2.9
Cc1ccccc1CS(=O)(=O)CCC(=O)NCCCN1CCN(c2ccccc2F)CC1	55.2*	-28.3	42.8*	-25.3	4.7
COc1ccc(CCNC(=O)CSC2=NS(=O)(=O)c3ccccc3N2)cc1OC	-3.1	-17.1	0.0	2.7	0.3
CS(=O)(=O)c1ccc(Oc2ccc(-c3nnco3)cc2)c([N+](=O)[O-])c1	-2.2	6.7	1.8	41.3*	1.8
CC1Cc2ccccc2N1C(=O)CN(C)CC(=O)Nc1ccc(F)cc1 (configuration not stated)	42.5*	-24.6	0.1	-3.3	-4.7
COc1ccc(OC)c(/C=N/NC(=O)CCc2n[nH]c(=O)[nH]c2=O)c1	-0.4	-6.9	-0.6	-1.8	-0.3
COc1cc(NC(=S)NCc2cccnc2)cc(OC)c1	0.9	-3.1	0.2	-3.1	-1.3
